Bioassay records deposited in PubChem by several laboratories.
GRK2 inh = inhibitors of human GRK2 displacing RNA aptamer. bead flow cytometry, FAM-aptamer displacement from GRK2. inhibition of aptamer binding, % at 10 µM. 330,000 tested, 0.59% active;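 active = inhibition of aptamer binding above 40%, roughly 3 SD of noise, on plates passing a quality check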;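 also: median bead fluorescence of bound FAM aptamer so fluorescent compounds give negative values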
DSG3 Ab inh = inhibitors of pemphigus antibody binding to human desmoglein-3 | AID 588358 | DSG3-coupled beads, scFv-anti-DSG3-GFP binding, flow cytometry; stronger effect = lower value | 310,000 tested, 0.48% active | binding (percent of control), % at 10 µM | P32926;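 active = binding more than 3 SD below its plate's average and above zero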;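 also: hits lower antibody fragment binding to DSG3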
LANA-H2A inh = blocks KSHV LANA binding to histone H2A/H2B; Q9QR71; cell-free LANA-H2A/H2B peptide, fluorescence polarization; inhibition, % (concentration not given with the values); 320,000 tested, 0.6% active; in the data active = inhibition mostly above about 10%, no sharp cut-off; inactive = mostly below about 6.7%
PKD1 kinase inh = blocks activity of human protein kinase D1. Q15139. PKD1 kinase fluorescence polarization assay. inhibition, % (no concentration beside the values). 200,000 tested, 0.056% active. AID 797
Target sequence (Q15139 whole entry, looked up): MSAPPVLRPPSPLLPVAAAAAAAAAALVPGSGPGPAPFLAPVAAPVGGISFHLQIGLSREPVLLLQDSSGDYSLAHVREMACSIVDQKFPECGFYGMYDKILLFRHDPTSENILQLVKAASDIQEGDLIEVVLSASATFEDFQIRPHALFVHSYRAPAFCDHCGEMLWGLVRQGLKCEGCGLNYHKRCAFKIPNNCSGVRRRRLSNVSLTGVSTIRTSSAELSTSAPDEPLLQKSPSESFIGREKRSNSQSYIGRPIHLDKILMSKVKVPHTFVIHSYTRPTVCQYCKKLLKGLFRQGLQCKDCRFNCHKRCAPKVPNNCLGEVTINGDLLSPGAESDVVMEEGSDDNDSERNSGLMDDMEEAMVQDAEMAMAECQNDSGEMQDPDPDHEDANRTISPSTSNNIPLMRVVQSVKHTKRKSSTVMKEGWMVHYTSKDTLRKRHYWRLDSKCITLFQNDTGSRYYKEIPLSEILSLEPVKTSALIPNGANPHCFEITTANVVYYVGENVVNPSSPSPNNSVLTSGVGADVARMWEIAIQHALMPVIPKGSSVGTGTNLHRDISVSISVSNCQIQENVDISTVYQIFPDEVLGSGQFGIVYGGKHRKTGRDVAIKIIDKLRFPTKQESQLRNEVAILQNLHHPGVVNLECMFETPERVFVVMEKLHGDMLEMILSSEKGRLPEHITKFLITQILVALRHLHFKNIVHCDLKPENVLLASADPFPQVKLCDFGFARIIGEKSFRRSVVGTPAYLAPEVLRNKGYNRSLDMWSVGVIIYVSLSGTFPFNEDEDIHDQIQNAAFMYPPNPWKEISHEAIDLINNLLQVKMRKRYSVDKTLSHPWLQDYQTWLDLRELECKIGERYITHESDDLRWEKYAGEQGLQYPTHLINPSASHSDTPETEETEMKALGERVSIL
HDAC3 inhib = blocks human histone deacetylase 3; O15379; recombinant HDAC3, fluorogenic peptide/trypsin coupled, fluorescence; inhibition, % at 8.3 µM; 320,000 tested, 0.15% active; AID 2718; in the data active = inhibition above about 26%, passing the limit was not always enough
VLA-4 inh = inhibition in a human VLA-4 binding assay. P13612. VLA-4 expressing cells, ligand binding flow cytometry. inhibition, % (about 7 µM as worked out from the volumes in the protocol). 330,000 tested, 0.2% active. AID 2557
An asterisk follows results filed as active; . = not tested or not shown; + = active, no number. Shown are actives, neighbours in structure and some others; about 1.8% of the full set was active somewhere. Rule as the data show it, unless noted: active = inhibition above about 50%; inactive = the rest.

SMILES	GRK2 inh	DSG3 Ab inh	LANA-H2A inh	PKD1 kinase inh	HDAC3 inhib	VLA-4 inh
Cc1ccc(-c2nn3c(C)nnc3s2)cc1NC(=O)C(C)C	0.0	81.8*	-1.2	4.0	3.2	19.5
Nc1nonc1C(=O)NCCNS(=O)(=O)c1ccc(F)cc1	1.0	99.5	0.7	-6.6	-6.9	14.0
O=C1CN(c2ccc(Cl)cc2)C(=O)CN1NC(=S)Nc1ccc(Cl)cc1	2.0	60.6*	1.7	1.0	2.3	1.4
O=C(NC1CCC1)C1CCC(=O)N(Cc2cccc(F)c2)C1 (centres undefined)	2.0	118.0	37.6*	.	-7.2	20.3
Nc1ccc(-c2c3ccc(=O)cc-3oc3cc(O)ccc23)cc1C(=O)O	1.0	100.3	37.6*	.	11.5	-8.0
CN(C(=O)C1CC1)C1CCS(=O)(=O)C1 (centres undefined)	0.0	83.7*	-7.4	.	2.8	5.5
Cc1ccc(S(=O)(=O)n2ccc(OC(=O)c3cccs3)n2)cc1	3.0	99.8	4.2	6.2	89.8*	-7.6
Cc1cccc(NS(=O)(=O)c2ccc(C)c(C(=O)NCC(c3cccs3)N3CCOCC3)c2)c1 (centres undefined)	.	101.4	.	.	.	.
CCCOc1ccc(-c2nnn(CC(=O)N3CCCCC3)n2)cc1	2.0	87.8*	-4.0	.	2.2	10.0
O=C(Nc1ccc(-n2cccc2)cc1)C1CC1	0.0	67.7*	-2.1	-3.9	11.7	8.5
COc1ccc(C(=O)Nc2nnc(S(=O)(=O)Cc3ccccc3)s2)cc1	1.0	99.3	0.0	.	-0.7	18.4
CN1CCN(c2ccc(NC(=O)c3ccc(-c4ccc(Cl)cc4)o3)cc2)CC1	0.0	.	65.6*	.	0.9	2.2
Cc1ccc(Sc2ccc(NC(=O)c3ccc(S(C)(=O)=O)cc3Cl)cc2)cc1	0.0	-16.3*	9.0	-1.9	-17.9	11.8
O=C(COC(=O)/C=C/c1ccco1)Nc1ncc(C(F)(F)F)cc1Cl	52.0*	114.6	-4.3	-2.2	2.1	-4.6
CCOc1ccc(CCNC(=O)COC(=O)c2nn(C)c(=O)c3ccccc23)cc1OCC	8.0	110.6	12.2*	.	6.8	2.2
CCN(CC(=O)Nc1ccc(NC(C)=O)cc1)C(=O)c1ccc(COc2ccccc2)o1	3.0	110.2	5.4	.	-2.2	15.0
Cc1ccc2c(c1)c1c(n2CC(O)Cn2c(C)nc3ccccc32)/C(=N\O)CCC1 (centres undefined)	0.0	109.4	-0.1	4.7	28.1*	-5.2
CC(/C=N/NC(=O)c1cc(-c2cccnc2)nc2c1c(C)nn2-c1ccccc1)=C\c1ccccc1	3.0	94.3	-4.2	-5.5	-3.3	0.0
O=C1NC(=S)NC(=O)C1=Cc1ccccc1C(=O)O	.	94.0	.	.	.	.
COc1ccccc1-n1nnnc1SCC(=O)N1CCCC1=O	7.0	107.5	7.0	.	0.8	1.0
CC(C)C12CN3CC(C(C)C)(CN(C1)C3c1ccccc1)C2O (centres undefined)	0.0	99.9	8.5*	-5.1	2.2	5.3
COc1cc(C2C(C#N)=C(N)Oc3c2c(-c2ccccc2)nn3-c2ccccc2)cc(OC)c1OC (centres undefined)	1.0	92.9	8.4	1.6	-1.7	19.1
CC(=O)Nc1ccc(NS(=O)(=O)c2ccc3c(c2)oc(=O)n3C)cc1	0.0	100.1	-4.1	.	2.6	-9.7
O=C(N/N=C/c1ccc(Br)cc1)c1cc[n+](Cc2ccccc2)cc1	0.0	88.0	-0.7	-6.9	-3.9	10.7
Nc1c(N(CCC2=CCCCC2)C(=O)c2ccccc2F)c(=O)[nH]c(=O)n1Cc1ccccc1	0.0	113.0	-0.7	.	-1.7	4.4
SMILES	GRK2 inh	DSG3 Ab inh	LANA-H2A inh	PKD1 kinase inh	HDAC3 inhib	VLA-4 inh
COc1cccc(/C=C/C(=O)NNC(=O)c2ccco2)c1OC	2.0	106.0	-3.4	.	1.7	0.0
COC(=O)c1sccc1NC(=O)Nc1ccc(C)c(C)c1	0.0	106.6	2.3	.	5.6	-15.5
Cc1cc(SCC(=O)c2ccccc2)nc(=O)[nH]1	1.0	121.9	3.1	.	45.1*	4.0
COc1ccc(NC(=O)c2cc(-c3ccco3)nc3ccccc23)cc1	2.0	65.0*	2.0	.	-3.4	6.0
O=c1ccc2cc(S(=O)(=O)Nc3ccc(Br)cc3)ccc2o1	1.0	122.8	-9.1	.	0.7	4.0
Cc1ccc(C(C(=O)NC(C)(C)C)N(CC2CCCO2)C(=O)CCC(=O)Nc2ccccn2)cc1 (centres undefined)	1.0	100.5	22.3*	.	0.2	0.4
O=C(CNC(=O)C1CCCCC1)OCn1nnc2ccccc2c1=O	0.0	99.2	15.3*	-0.7	9.0	11.5
CN(c1ccccc1)S(=O)(=O)c1cccc(NC(=O)C2CCCO2)c1 (centres undefined)	1.0	96.9	-2.5	.	1.9	4.1
O=P(c1ccccc1)(c1ccccc1)C(O)c1ccc(Br)cc1 (centres undefined)	0.0	115.3	-4.4	.	1.0	-9.3
